Results reported in PubChem BioAssay AID1159580 (chemical genetic matrix, 2015).
In all, about 5,500 compounds went through this assay and about 2,000 (36%) were called active. Roughly 18% stayed inconclusive and do not appear here. No stated cut-off is given here; in the data, active means normalized growth mostly below about 0.91 (no sharp cut-off); inconclusive means no clear call, values can overlap the other calls; inactive means mostly above about 0.92. This is one part of the list.

Test: chemical genetic growth profiling, strain panel (AID 1159580);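 further: tested at 20 µM; growth read once vehicle control cultures reached saturation at 30 °C; 1 = growth at the plate median or of vehicle wells; lower values mean less growth of the strain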
Details: S. cerevisiae deletion strains, growth OD
[1] = locus YAL040C, strain CLN3, hits give low values
[2] = locus YCL061C, strain MRC1 (second series), hits give low values
[3] = locus YDR363W, strain ESC2, hits give low values
[4] = locus YER002W, strain NOP16, hits give low values
[5] = locus YJR075W, strain HOC1, hits give low values
[6] = locus YMR263W, strain SAP30, hits give low values
[7] = locus YNL153C, strain GIM3, hits give low values
[8] = locus YNL175C, strain NOP13, hits give low values
[9] = locus YNL197C, strain WHI3, hits give low values
[10] = locus YNL224C, strain SQS1, hits give low values
[11] = locus YOR083W, strain WHI5 (second series), hits give low values
[12] = locus YAL021C, strain ccr4, hits give low values
[13] = locus YAL026C, strain drs2, hits give low values
[14] = locus YAL030W, strain snc1, hits give low values
[15] = locus YBL061C, strain skt5, hits give low values
[16] = locus YBR009C, strain hhf1, hits give low values
[17] = locus YBR023C, strain chs3, hits give low values
[18] = locus YBR171W, strain sec66, hits give low values
[19] = locus YBR231C, strain swc5, hits give low values
[20] = locus YBR279W, strain paf1, hits give low values
[21] = locus YCL011C, strain gbp2, hits give low values
[22] = locus YCL016C, strain dcc1, hits give low values
[23] = locus YCL061C, strain MRC1, hits give low values
[24] = locus YCL069W, strain vba3, hits give low values
[25] = locus YCR088W, strain abp1, hits give low values
[26] = locus YDL005C, strain med2, hits give low values
[27] = locus YDL040C, strain nat1, hits give low values
[28] = locus YDR001C, strain nth1, hits give low values
[29] = locus YDR069C, strain doa4, hits give low values
[30] = locus YDR137W, strain rgp1, hits give low values
[31] = locus YDR159W, strain sac3, hits give low values
[32] = locus YDR297W, strain sur2, hits give low values
[33] = locus YDR334W, strain swr1, hits give low values
[34] = locus YDR335W, strain msn5, hits give low values
[35] = locus YDR392W, strain spt3, hits give low values
[36] = locus YEL003W, strain gim4, hits give low values
[37] = locus YEL037C, strain rad23, hits give low values
[38] = locus YEL061C, strain CIN8 (second series), hits give low values
[39] = locus YER015W, strain faa2, hits give low values
[40] = locus YER016W, strain bim1, hits give low values
[41] = locus YER111C, strain swi4, hits give low values
[42] = locus YER155C, strain BEM2 (second series), hits give low values
[43] = locus YFR010W, strain ubp6, hits give low values
[44] = locus YGL167C, strain pmr1, hits give low values
[45] = locus YGL173C, strain kem1, hits give low values
[46] = locus YGL227W, strain vid30, hits give low values
[47] = locus YGL240W, strain doc1, hits give low values
[48] = locus YGL253W, strain hxk2, hits give low values
[49] = locus YHR013C, strain ard1, hits give low values
[50] = locus YHR027C, strain rpn1, hits give low values
[51] = locus YHR142W, strain chs7, hits give low values
[52] = locus YJL092W, strain hpr5, hits give low values
[53] = locus YJL095W, strain BCK1 (second series), hits give low values
[54] = locus YJL115W, strain asf1, hits give low values
[55] = locus YJL129C, strain trk1, hits give low values
[56] = locus YJL154C, strain vps35, hits give low values
[57] = locus YJL164C, strain tpk1, hits give low values
[58] = locus YJL166W, strain qcr8, hits give low values
[59] = locus YJL187C, strain SWE1, hits give low values
[60] = locus YKL160W, strain elf1, hits give low values
[61] = locus YKR026C, strain gcn3, hits give low values
[62] = locus YKR091W, strain srl3, hits give low values
[63] = locus YLL001W, strain dnm1, hits give low values
[64] = locus YLL026W, hits give low values
[65] = locus YLL041C, strain sdh2, hits give low values
[66] = locus YLR027C, strain aat2, hits give low values
[67] = locus YLR221C, strain rsa3, hits give low values
[68] = locus YLR258W, strain gsy2, hits give low values
[69] = locus YLR262C, strain YPT6 (second series), hits give low values
[70] = locus YLR320W, strain mms22, hits give low values
[71] = locus YLR342W, strain FKS1, hits give low values
[72] = locus YLR357W, strain rsc2, hits give low values
[73] = locus YLR370C, strain arc18, hits give low values
[74] = locus YLR384C, strain iki3, hits give low values
[75] = locus YML120C, strain ndi1, hits give low values
[76] = locus YMR058W, strain fet3, hits give low values
[77] = locus YMR125W, strain sto1, hits give low values
[78] = locus YMR129W, hits give low values
[79] = locus YMR205C, strain PFK2, hits give low values
[80] = locus YMR231W, strain pep5, hits give low values
[81] = locus YNL071W, strain lat1, hits give low values
[82] = locus YNL209W, strain ssb2, hits give low values
[83] = locus YNL248C, strain rpa49, hits give low values
[84] = locus YNL322C, strain KRE1 (second series), hits give low values
[85] = locus YNR049C, strain mso1, hits give low values
[86] = locus YOR001W, strain rrp6, hits give low values
[87] = locus YOR070C, strain gyp1, hits give low values
[88] = locus YOR080W, strain dia2, hits give low values
[89] = locus YOR083W, strain WHI5, hits give low values
[90] = locus YOR106W, strain vam3, hits give low values
[91] = locus YOR265W, strain rbl2, hits give low values
[92] = locus YOR270C, strain vph1, hits give low values
[93] = locus YOR290C, strain snf2, hits give low values
[94] = locus YPL051W, strain arl3, hits give low values
[95] = locus YPL078C, strain atp4, hits give low values
[96] = locus YPL106C, strain sse1, hits give low values
[97] = locus YPL240C, strain hsp82, hits give low values

Measured: normalized growth

CC[N+](CC)(CC)CC
inactive: [1] 1.02 | [2] 1 | [3] 0.99 | [4] 0.989 | locus YGR078C, strain PAC10, hits give low values 1 | locus YGR229C, strain SMI1, hits give low values 1.02 | [5] 1.02 | [6] 0.994 | locus YMR307W, strain GAS1, hits give low values 0.991 | [7] 0.986 | [8] 0.981 | [9] 1.01 | [10] 0.997 | [11] 0.999

C=CC[C@]1(O)CCC2C3CCC4=CC(=O)CCC4=C3C=C[C@@]21C (stereo partly specified)
active: [30] 0.806 | [35] 0.551 | [42] 0.815 | [69] 0.804 | [70] 0.838 | [81] 0.817
inactive: [12] 0.989 | [13] 0.975 | [14] 0.994 | [15] 0.989 | [16] 0.988 | [17] 0.986 | [18] 0.975 | [19] 0.988 | [20] 0.996 | [21] 1.01 | [22] 0.998 | [23] 0.998 | [24] 0.999 | [25] 0.987 | [26] 0.996 | [27] 0.991 | [28] 0.995 | [29] 0.996 | [31] 0.997 | locus YDR195W, strain ref2 1.05 | [32] 0.985 | [33] 0.997 | [34] 1.01 | [36] 0.992 | [37] 0.995 | [38] 0.993 | [39] 0.997 | [40] 0.996 | [41] 0.998 | [43] 1.01 | [44] 0.992 | [45] 0.99 | [46] 0.995 | [47] 0.989 | [48] 0.985 | [49] 0.935 | [50] 0.996 | locus YHR030C, strain SLT2, hits give low values 0.992 | locus YHR079C, strain IRE1, hits give low values 1 | [51] 0.944 | [52] 0.984 | [53] 1 | locus YJL095W, strain BCK1, hits give low values 0.909 | [54] 0.991 | [55] 0.91 | [56] 0.995 | [57] 1 | [58] 0.982 | [59] 0.993 | locus YJR066W, strain TOR1, hits give low values 0.946 | [60] 0.984 | [61] 0.977 | [62] 0.996 | [63] 1 | [64] 0.995 | [65] 0.991 | [66] 1 | locus YLR113W, strain HOG1, hits give low values 0.884 | [67] 0.986 | [68] 0.991 | [71] 0.969 | [72] 0.999 | [73] 0.982 | [74] 1 | [75] 0.98 | [76] 0.993 | [77] 1 | [78] 0.993 | [79] 0.895 | [80] 0.995 | locus YNL183C, strain NPR1, hits give low values 0.93 | [82] 1 | [83] 1.01 | [84] 0.999 | [85] 0.997 | [86] 0.99 | [87] 0.982 | [88] 0.998 | [89] 0.994 | [90] 1.01 | locus YOR231W, strain MKK1, hits give low values 0.985 | [91] 0.998 | [92] 0.872 | [93] 0.953 | [94] 0.988 | [95] 1.02 | [96] 1.04 | [97] 0.991 | locus YPL256C, strain CLN2, hits give low values 0.993

CC#CC1(O)CCC2C3CCC4=CC(=O)CCC4=C3C(c3ccc(N(C)C)cc3)CC21C (stereo unspecified)
inactive: [12] 0.982 | [13] 0.996 | [14] 0.989 | [15] 0.999 | [16] 0.998 | [17] 0.993 | [18] 1.01 | [19] 1 | [20] 0.993 | [21] 1 | [22] 1.01 | [23] 1.01 | [24] 1 | [25] 0.997 | [26] 1.01 | [27] 0.997 | [28] 1 | [29] 0.994 | [30] 1.01 | [31] 1.01 | locus YDR195W, strain ref2 1.07 | [32] 0.996 | [33] 1.02 | [34] 0.998 | [35] 0.966 | [36] 0.995 | [37] 0.99 | [38] 1.01 | [39] 0.996 | [40] 0.996 | [41] 1.01 | [42] 1.01 | [43] 1.03 | [44] 1 | [45] 1 | [46] 1.01 | [47] 0.987 | [48] 1 | [49] 0.995 | [50] 1 | [51] 0.997 | [52] 1 | [53] 0.998 | [54] 1.02 | [55] 0.946 | [56] 1 | [57] 0.983 | [58] 0.99 | [59] 1.02 | [60] 0.99 | [61] 0.993 | [62] 0.996 | [63] 1.01 | [64] 0.999 | [65] 1 | [66] 0.997 | [67] 0.988 | [68] 0.996 | [69] 0.96 | [70] 1 | [71] 0.995 | [72] 1.13 | [73] 0.993 | [74] 0.996 | [75] 0.998 | [76] 1.02 | [77] 1.11 | [78] 0.991 | [79] 0.998 | [80] 1 | [81] 1 | [82] 0.993 | [83] 1.07 | [84] 1.01 | [85] 1 | [86] 0.996 | [87] 0.991 | [88] 1.01 | [89] 0.976 | [90] 0.986 | [91] 0.994 | [92] 0.924 | [93] 1.04 | [94] 0.988 | [95] 1.01 | [96] 0.964 | [97] 0.985

CC#C[C@]1(O)CC[C@H]2[C@@H]3CCC4=CC(=O)CCC4=C3[C@@H](c3ccc(N(C)C)cc3)C[C@@]21C
inactive: [1] 0.978 | [2] 0.98 | locus YDR150W, strain NUM1, hits give low values 0.981 | [3] 1.01 | [4] 1 | [5] 0.965 | [6] 0.984 | locus YNL128W, strain TEP1, hits give low values 1.04 | [7] 0.951 | [8] 0.983 | [9] 0.998 | [10] 0.979 | locus YNL322C, strain KRE1, hits give low values 0.965 | [11] 0.991 | locus YPL055C, strain LGE1, hits give low values 0.99
